# Test results: PubChem BioAssay (NCATS)
# Several values for one entry are separate records, joined by “and”; a condition that tells them apart may be missing. Equal values may be shown once. A number with no mark means an inactive call. Inconclusive results are not listed. Entries that show only a call come without a potency. The source holds several records for some structures; these can differ, active in one and inactive in another. Activity calls are given as the source filed them. Unless noted, the call rests on the fitted dose curve; in most records, active means well fitted curve in the direction sought with a large enough effect; inconclusive means small, poorly fitted or top-dose-only effect, or another doubt; inactive means no such curve, though single readings can be large; an effect the other way counts as inactive or inconclusive.
# Assays:
# [1] = qHTS Assay for Identifying Gametocytocidal Compounds (AID 743244); further: potency means the concentration at half of the fitted maximal effect;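 on max response: actives lower the fluorescent signal which means gametocytes are killed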; settings: P. falciparum 3D7 stage III-V gametocytes, alamarBlue, 72 h; max response: stronger effect = lower value
# Summary of the method: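 Viability read-out was resazurin reduction (alamarBlue, 24 h) measured at Ex 525/Em 598 nm. Beforehand, late-stage (III-V) 3D7 P. falciparum gametocytes at 20,000 cells/well were incubated with compound 72 h at 37C under 5% CO2.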
# [2] = qHTS assay for small molecule agonists of the antioxidant response element (ARE) signaling pathway measured by Nrf2-dependant transcriptional activity - cell viability counter screen (AID 720653; active means well fitted curve in the direction sought with a large enough effect in the repeat runs; an effect the other way counts as inactive or inconclusive); settings: ARE-bla HepG2 viability, CellTiter-Glo ATP luminescence, 16 h; max response: stronger effect = lower value
# Summary of the method: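 ARE-bla HepG2 cells (2,000/well) rested 5 hrs at 37C/5% CO2, then exposed to compounds in DMSO for 16 hrs. Viability was read in the same wells as intracellular ATP by luminescence, 30 min at room temperature after reagent addition.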
# [3] = qHTS assay for cell viability of HEK293 cells (AID 743288); settings: ATP luminescence (CellTiter-Glo), 18 h; max response: stronger effect = lower value; further: nearly all actives have a fitted effect of over 50% in size
# Summary of the method: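 Parental HEK293 cells, 2,000 per well, preincubated at least 5 h at 37 C, then exposed to compounds in DMSO for 18 h at 37 C. Viability by CellTiter-Glo ATP luminescence after 30 min at room temperature.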
# [4] = qHTS assay for cell viability of the p53RE-bla HCT-116 cell line (AID 743292); settings: p53RE-bla HCT-116 viability, ATP luminescence, 16 h; series mostly up to 95 µM; further: nearly all actives have a fitted effect of over 55% in size; further: potency means the concentration at half of the fitted maximal effect
# Summary of the method: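 Intracellular ATP of p53RE-bla HCT-116 cells measured by luciferase luminescence following 16 h compound incubation at 37 C; DMSO-only wells served as vehicle controls.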
# [5] = target: Hexokinase-4 (Homo sapiens) + Glucokinase regulatory protein (Homo sapiens) (UniProt P35557+Q14397); experiment: qHTS assay for inhibitors of recombinant human GCK-GKRP interaction: ADP-Glo assay (AID 743206); settings: ADP-Glo luminescence, 60 min, 0% = vehicle-only wells with enzyme present; series mostly up to 76.9 µM
# Summary of the method: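 GST-GCK and FLAG-GKRP (15 nM each in the dispensed mix, with 2 uM S6P) react with 0.4 mM ATP and 5 mM glucose (final) in Hepes pH 7.6 for 60 min at room temperature. ADP is measured by ADP-Glo luminescence.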
# [6] = qHTS for Activators of Parkin Expression: LOPAC Validation Assay (FLuc Reporter) (AID 720573); settings: Cell line, PRKN promoter firefly luciferase reporter; series mostly up to 46.1 µM
# Summary of the method: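 Neuronal cell line stably expressing FLuc/NLuc coincidence reporter under the Parkin promoter, 1,500 cells/well, dosed 24 h after seeding in 7-point series for 24 h at 37 C. FLuc luminescence read; normalized to DMSO and positive control (100%).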
# [7] = qHTS assay for small molecule agonists of the antioxidant response element (ARE) signaling pathway measured by Nrf2-dependant transcriptional activity (AID 720636; active means well fitted curve in the direction sought with a large enough effect in the repeat runs; an effect the other way counts as inactive or inconclusive; further: potency means the concentration at half of the fitted maximal effect); settings: ARE-luc HepG2, Nrf2 luciferase reporter, 16 h; series mostly up to 92.4 µM
# Summary of the method: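 In HepG2 cells engineered with an Nrf2-responsive luciferase gene, ARE induction was quantified as luminescence after 16 hr compound treatment at 37 C.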
# [8] = qHTS assay for small molecule antagonists of the retinoid-related orphan receptor gamma (ROR-gamma) signaling pathway - cell viability counter screen (AID 720652; active means well fitted curve in the direction sought with a large enough effect in the repeat runs; an effect the other way counts as inactive or inconclusive;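 further: CHO reporter cells with doxycycline-induced ROR-gamma expression; compound exposure lasted 16 hr before ATP read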); settings: RORgamma reporter cell line viability counter screen; series mostly up to 92.2 µM
# Summary of the method: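 Counter screen in CHO cells carrying TET-inducible ROR-gamma and an ROR response element-luciferase reporter; cells plated 5 hr, compound pinned, doxycycline added, then 16 hr at 37 C. Viability read as intracellular ATP by CellTiter-Glo luminescence.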
# [9] = target: Arylsulfatase A (Homo sapiens) (UniProt P15289); experiment: qHTS screen for enhancers of Arylsulfatase A (ASA1): LOPAC Validation Assay (AID 720538); settings: ASA enzyme activity, LOPAC qHTS enhancer assay; series mostly up to 57.5 µM
# Summary of the method: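 SV40-transformed fibroblasts from an MLD patient (ASA-I179S) were treated with compound for 48 h at 37 C. They were then lysed with 0.5 mM pNCS substrate (final) for 14 h at room temperature and stopped with NaOH; signal read by fluorescence (Ex 525/Em 598 nm), with increase denoting enhanced activity.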
# Sequence of Hexokinase-4 (Homo sapiens) + Glucokinase regulatory protein (Homo sapiens) (P35557 whole entry, looked up): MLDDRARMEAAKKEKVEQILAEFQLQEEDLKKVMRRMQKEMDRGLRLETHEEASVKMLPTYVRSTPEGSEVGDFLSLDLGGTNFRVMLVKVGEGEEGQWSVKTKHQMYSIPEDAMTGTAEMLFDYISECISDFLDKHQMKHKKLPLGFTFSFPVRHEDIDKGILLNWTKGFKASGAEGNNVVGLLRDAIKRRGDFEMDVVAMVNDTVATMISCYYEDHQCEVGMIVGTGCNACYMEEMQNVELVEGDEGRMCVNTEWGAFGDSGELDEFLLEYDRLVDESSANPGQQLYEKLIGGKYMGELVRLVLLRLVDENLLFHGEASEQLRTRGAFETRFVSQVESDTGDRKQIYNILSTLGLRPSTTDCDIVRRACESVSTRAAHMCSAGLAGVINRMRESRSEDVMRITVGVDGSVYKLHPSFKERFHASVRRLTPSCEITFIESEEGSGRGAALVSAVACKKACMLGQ
# Sequence of Hexokinase-4 (Homo sapiens) + Glucokinase regulatory protein (Homo sapiens) (Q14397 whole entry, looked up): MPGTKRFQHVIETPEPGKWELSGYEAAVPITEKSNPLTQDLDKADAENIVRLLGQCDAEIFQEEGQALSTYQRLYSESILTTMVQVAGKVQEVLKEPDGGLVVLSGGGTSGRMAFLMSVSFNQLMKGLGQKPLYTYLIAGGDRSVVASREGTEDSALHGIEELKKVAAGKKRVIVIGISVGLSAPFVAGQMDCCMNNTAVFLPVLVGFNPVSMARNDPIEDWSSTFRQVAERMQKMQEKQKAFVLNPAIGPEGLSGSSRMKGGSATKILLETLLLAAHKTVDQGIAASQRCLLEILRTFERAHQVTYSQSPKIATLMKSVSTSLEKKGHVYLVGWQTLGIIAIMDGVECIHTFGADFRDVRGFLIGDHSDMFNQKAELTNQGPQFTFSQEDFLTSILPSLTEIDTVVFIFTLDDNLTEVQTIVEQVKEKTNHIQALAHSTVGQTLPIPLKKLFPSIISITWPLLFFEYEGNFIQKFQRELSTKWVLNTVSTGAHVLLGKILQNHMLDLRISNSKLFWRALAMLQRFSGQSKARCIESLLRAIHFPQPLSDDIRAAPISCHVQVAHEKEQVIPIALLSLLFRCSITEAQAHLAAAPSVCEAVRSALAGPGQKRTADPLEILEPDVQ
# Sequence of Arylsulfatase A (Homo sapiens) (P15289 whole entry, looked up): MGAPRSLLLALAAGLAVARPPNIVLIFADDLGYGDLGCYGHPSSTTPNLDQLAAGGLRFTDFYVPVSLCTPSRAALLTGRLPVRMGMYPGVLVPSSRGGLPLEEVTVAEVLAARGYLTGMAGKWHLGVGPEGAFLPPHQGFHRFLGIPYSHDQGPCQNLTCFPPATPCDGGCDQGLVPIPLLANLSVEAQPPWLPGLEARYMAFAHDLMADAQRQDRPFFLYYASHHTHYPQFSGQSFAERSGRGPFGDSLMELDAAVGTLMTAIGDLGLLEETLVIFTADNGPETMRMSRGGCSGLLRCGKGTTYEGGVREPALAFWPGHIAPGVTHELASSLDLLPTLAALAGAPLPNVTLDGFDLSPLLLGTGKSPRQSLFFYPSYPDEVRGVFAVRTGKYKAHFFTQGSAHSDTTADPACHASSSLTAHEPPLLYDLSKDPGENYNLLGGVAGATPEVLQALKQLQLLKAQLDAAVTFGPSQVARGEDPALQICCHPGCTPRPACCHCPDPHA
smiles,measurement,setting,value
CC(C(=O)O)c1ccc(-c2ccccc2)c(F)c1 (centres undefined),max response,[1],6.81%
O=c1c(O)c(-c2ccc(O)cc2)oc2cc(O)cc(O)c12,max response,[2],-6.13% and -4.97%
same,max response,[3],3.99% and -0.18%
same,Potency,[4],inactive
COc1cccc(-c2cc(=O)c3ccccc3o2)c1N,outcome,[5],inactive
COc1ccc(Cc2nccc3cc(OC)c(OC)cc23)cc1OC,Potency,[6],inactive
same,outcome,[5],inactive
CCCNC(=O)NS(=O)(=O)c1ccc(Cl)cc1,Potency,[6],inactive
same,Potency,[7],inactive
same,Potency,[8],inactive
same,max response,[2],9.19% and -14.5%
same,outcome,[5],inactive
same,max response,[1],10.2% and -7.21%
same,max response,[3],3.46% and -2.3%
same,Potency,[4],inactive
O=c1[nH]cnc2c1ncn2[C@H]1CC[C@@H](CO)O1,Potency,[7],inactive
same,Potency,[8],inactive
same,max response,[2],7.68% and 6.47%
same,max response,[1],-6.96%
same,max response,[3],-8.26% and -9.92%
same,Potency,[4],inactive
C[N+](C)(C)CCCCCC[N+](C)(C)C,outcome,[9],inactive
same,Potency,[6],inactive
same,outcome,[5],inactive
same,max response,[1],5.46% and 9.66% and 12.2%
C[C@@H](O)[C@H]1C(=O)N2C(C(=O)O)=C(S[C@@H]3CN[C@H](C(=O)N(C)C)C3)[C@H](C)[C@H]12,max response,[1],2.89%
O=c1c(-c2ccc(O)cc2)coc2cc(O)ccc12,outcome,[9],inactive
same,max response,[2],-5.4% and -12%
same,outcome,[5],inactive
same,max response,[1],16.7%
same,max response,[3],-7.57% and -12.8%
same,Potency,[4],inactive
NC(N)=Nc1nc(CSCC/C(N)=N/S(N)(=O)=O)cs1,outcome,[9],inactive
same,Potency,[6],inactive
same,outcome,[5],inactive
same,max response,[1],5.05% and 9.64%
O=C(O)CCc1nc(-c2ccccc2)c(-c2ccccc2)o1,outcome,[9],inactive
same,Potency,[6],inactive
same,max response,[1],14.6% and 5.09%
Cc1cnc(C(=O)O)c[n+]1[O-],max response,[1],8.17% and 2.06% and -4.26%
CC(=O)CCCCn1c(=O)c2c(ncn2C)n(C)c1=O,Potency,[6],inactive
same,outcome,[5],inactive
same,max response,[1],-1.45% and 1.03%
O=C(O)c1cc(-c2ccccc2)nc2ccccc12,max response,[2],-16.1%
same,max response,[1],4.65% and 33.8%
same,max response,[3],-15%
same,Potency,[4],inactive
O=c1cc(-c2ccccc2)oc2cc(O)cc(O)c12,Potency,[7],13.7 µM (active)
same,max response,[2],-2.85%
same,max response,[3],-14.1%
same,Potency,[4],inactive
CC(C)OC(=O)C(C)(C)Oc1ccc(C(=O)c2ccc(Cl)cc2)cc1,outcome,[9],inactive; inhibitor; fitted 0.151 uM
same,max response,[2],3.55%
same,outcome,[5],inactive
same,max response,[1],7.26% and 15.7%
same,max response,[3],-17.2%
same,Potency,[4],inactive
CC(C)NCC(O)COc1cccc2[nH]ccc12 (centres undefined),outcome,[9],inactive
same,max response,[1],5.47% and 6.31%
O=C(O)Cc1cccc2ccccc12,Potency,[7],inactive
same,Potency,[8],inactive
same,max response,[2],-3.63% and 1.79%
same,max response,[1],19.3% and -5.56%
same,max response,[3],1.25% and 0.847%
same,Potency,[4],inactive
CCN1CCC[C@H]1CNC(=O)c1cc(S(N)(=O)=O)ccc1OC,outcome,[9],inactive
same,Potency,[6],inactive
same,outcome,[5],inactive
same,max response,[1],11.5% and 6.55%
O=C(O)c1cc(O)c2c(c1)C(=O)c1cccc(O)c1C2=O,Potency,[7],inactive
same,Potency,[8],inactive
same,max response,[3],-22.9%
same,Potency,[4],35.5 µM (active)
CCN(CC)C(=O)c1ccc(O)c(OC)c1,outcome,[9],inactive; inhibitor; fitted 6.012 uM
same,Potency,[6],inactive
same,outcome,[5],inactive
same,max response,[1],14.2% and 0.626% and 4.97%
CC[C@]1(O)C[C@@H]2CN(CCc3c([nH]c4ccccc34)[C@@](C(=O)OC)(c3cc4c(cc3OC)N(C)[C@H]3[C@@](O)(C(=O)OC)[C@H](OC(C)=O)[C@]5(CC)C=CCN6CC[C@]43[C@@H]65)C2)C1,Potency,[1],15.8 µM (active)
same,max response,[1],-2.09%
